Experimental findings from PubChem BioAssay are described below.

Test [1] can be described thus: hit retest on RPL19A-GFP reporter strain – cell-based, S. cerevisiae, flow cytometry, cherry picks, mother/daughter gates, confirmation (AID 2270;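 active = GFP response below 50% of the DMSO control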). Particulars: 3 h, at 10 µM, stronger effect = lower value, 100 = same GFP as DMSO wells.
Test [2] can be described thus: yeast TOR pathway reporter LAP4-GFP change – cell-based, cherry picks, flow cytometry, mother/daughter gates, confirmation (AID 2271).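 Note: ratio of sample to DMSO plate mean so 100% equals DMSO level.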 Conditions: S. cerevisiae LAP4-GFP strain, 3 h, at 10 µM, stronger effect = higher value.
Test [3] is described as follows: TOR pathway CIT2 reporter hit retest – S. cerevisiae, GFP fusion, cherry picks, mother/daughter gates, confirmation (AID 2274;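 active = GFP response above 150% of the DMSO level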). Particulars: S. cerevisiae CIT2-GFP strain, flow cytometry, 3 h, at 10 µM, stronger effect = higher value.
Test [4] in a line: rapamycin-like changes in RPL19A-GFP expression – cell-based, S. cerevisiae, multiplex flow cytometry, primary screen (AID 1862; in the data active = percent of DMSO control GFP below about 86%;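 note: lower values mimic rapamycin by blocking the RPL19A rise seen in DMSO cells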). Conditions: S. cerevisiae RPL19A-GFP strain, flow cytometry fluorescence, 3 h; at 10 µM; stronger effect = lower value.
Test [5] in a line: TOR pathway GLN3 branch reporter MEP2-GFP changes – S. cerevisiae, multiplex flow cytometry, primary screen (AID 1867;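 active = GFP response, as percent of the DMSO control, above the screen-wide mean plus 3 SD, about 139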;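 note: median GFP channel fluorescence of barcode-gated MEP2-GFP cells measured by flow cytometry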). Conditions: S. cerevisiae MEP2-GFP strain, 3 h, at 10 µM, stronger effect = higher value.
The nature of test [6]: TOR pathway RTG branch CIT2 reporter changes – S. cerevisiae, GFP fusion, multiplex flow cytometry, primary screen (AID 1870;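 active = percent response above a set limit, the screen-wide mean plus 3 SD, cut at about 130% in these data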;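 note: barcoded CIT2-GFP strain pooled with four other GFP strains with rapamycin as positive control; median GFP fluorescence per well over plate mean of DMSO wells so 100% = DMSO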). Conditions: S. cerevisiae CIT2-GFP expression, 3 h, at 10 µM, stronger effect = higher value.
Test [7] can be described thus: TOR pathway LAP4-GFP level changes – S. cerevisiae, multiplex flow cytometry, primary screen (AID 1873;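 active = GFP signal, as percent of the solvent control, above the screen mean plus 3 SD, about 149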). Conditions: S. cerevisiae LAP4-GFP expression, 3 h, at 10 µM, stronger effect = higher value.
Test [8] can be described thus: reduced mouse 2C T cell binding to pMHC/ICAM-1 vesicles – MLPCN validation set, flow cytometry, LFA-1/ICAM-1 modulator project, pilot screen (AID 2523;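 active = response below a set limit, under 55% cells CD8-positive and vesicle-bound, and CD8 cells' 90th-percentile brightness under 279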;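 for vesicle binding response: mean PE anti-B7-1 fluorescence of CD8+ cells relative to row control; 100% = QL9-loaded vesicles with DMSO vehicle in the same plate row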). Conditions: 2C mouse CD8+ T cells, at 7 µM, stronger effect = lower value; double positive events: measured here: CD8+/vesicle+ event percentage.
In test [9] the target is Integrin beta-1 (Homo sapiens) + Integrin alpha-4 (Homo sapiens) (UniProt P13612+P05556). The test is described as follows: alpha4beta1 integrin LIBS antibody binding reduction – U937 cells, HUTS-21 mAb, flow cytometry, validation set, VLA-4 allosteric modulator project, pilot screen (AID 2674;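 active = inhibition above 50%, about 3 SD of the validation set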;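 note: antibody binding induced by the VLA-4 ligand LDV present at three times its Kd; 0% = LDV ligand with antibody and no compound and 100% = antibody without LDV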). Conditions: HUTS-21 LIBS mAb binding, at 6.7 µM, stronger effect = higher value.
Test [10] is described as follows: calorie-restriction mimetic ROS inhibitors, yeast – validation compound set, pilot screen (AID 2706;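 active = superoxide response below 65% of plate, a cut near 3 SD across the whole screen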;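 note: yeast exposed to compound for one week at 30 degrees C before staining; 100% = mean of all compound wells on the same plate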). Conditions: S. cerevisiae aging, superoxide DHE fluorescence; at 10 µM; stronger effect = lower value.
In test [11] the target is Beta-adrenergic receptor kinase 1 (Homo sapiens) (UniProt P25098). The test is described as follows: GRK2 binders displacing RNA aptamer, biochemical, validation, human GRK2, bead flow cytometry (AID 488806;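 active = aptamer binding inhibition above 30%, about 3 SD of noise from non-fluorescent compounds; inactive = inhibition at or below 30%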). Conditions: bead-bound GRK2, FAM-aptamer displacement, at 10 µM, stronger effect = higher value.
For test [12], the target named is AP-2 complex subunit beta (Homo sapiens) (UniProt P63010). The test is described as follows: beta-arrestin/AP2 interaction blockers – biochemical, validation set, GST-AP2 beads, flow cytometry, pilot screen (AID 504541;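 active = inhibition above 54%, about 3 SD of non-fluorescent compounds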;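 note: AP2 carries R879A mutation and is captured from E. coli lysate; bead-bound FITC arrestin peptide fluorescence measuring arrestin peptide binding to AP2; 0% = DMSO wells and 100% = excess unlabeled arrestin peptide control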). Particulars: FITC arrestin peptide, at 10 µM, stronger effect = higher value.
Test [13] is described as follows: cytosolic pH regulators acting via V-ATPase – S. cerevisiae, pHLuorin, HTS validation (AID 504600; in the data active = response above about 15%;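 note: plate controls were DMSO for no effect and reference compound for full effect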). Particulars: V-ATPase proton transport, at 10 µM, stronger effect = higher value.
For test [14], the system named is anti-desmoglein-3 scFv antibody binding to human DSG3. The test is described as follows: blockers of pathogenic pemphigus antibody–desmoglein-3 binding – biochemical, validation compound set, bead-based, flow cytometry, pilot screen (AID 588368;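 active = binding below the plate cutoff, the plate median minus 3 SD, with a reading above zero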;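 note: signal is the median channel fluorescence of bead-bound GFP antibody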). Conditions: Protein G beads, DSG3-Fc, scFv-GFP binding, at 10 µM, stronger effect = lower value.
Test [15] has as its system Botulinum neurotoxin type F light chain protease (Clostridium botulinum). The test is described as follows: Clostridium botulinum type F light chain protease inhibitors, microsphere substrate cleavage, validation (AID 588459; call rule not given here). Particulars: multiplex microsphere protease substrate cleavage assay, flow cytometry; at 10 µM; stronger effect = higher value.
The target of test [16] is Botulinum neurotoxin type A (Clostridium botulinum) (UniProt P0DPI0). The test is described as follows: BoNT/A light chain protease inhibitors, biochemical, multiplex microsphere flow cytometry, validation set (AID 588460; call rule not given here). Conditions: at 10 µM, stronger effect = higher value.
Test [17] addresses Lethal factor (Bacillus anthracis) (UniProt P15917). The test is described as follows: Bacillus anthracis lethal factor inhibition, microsphere flow cytometry protease assay, validation at 10 µM (AID 588461; call rule not given here). Conditions: multiplex microsphere protease cleavage assay, stronger effect = higher value.
Test [18] in a line: Nile Red efflux blockade in pump-expressing yeast – validation compound set, multiplex, phenotypic, pilot screen (AID 588506;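 active = efflux inhibition above 0.42, the validation set average plus 4 SD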;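 note: Nile Red retained in cells so higher fluorescence means more efflux inhibition; 0 = negative control wells and 1 = enniatin B 25 µM full block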). Conditions: S. cerevisiae pump-expressing triplex, Nile Red efflux flow cytometry; at 10 µM; stronger effect = higher value.
Test [19] addresses ATP-binding cassette sub-family B member 6 (Homo sapiens) (UniProt Q9NP58). The test is described as follows: blockers of ABCB6-driven porphyrin uptake – K562-ABCB6 cells, flow cytometry, validation set, pilot screen (AID 588550;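 active = inhibition above the screen-wide mean plus 3 SD, about 51%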;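 note: 0% = DMSO wells and 100% = benzethonium chloride 70 µM positive control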). Particulars: K562-ABCB6 porphyrin accumulation, 1 h, at 10 µM, stronger effect = higher value.
The nature of test [20]: AML differentiation inducers, ER-HoxA9 marrow cells – cell-based, GFP/MAC1 double positive, flow cytometry, validation set, primary screen (AID 588685;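 active = differentiation response of at least 50%, scaled between solvent and reference control, from cells with both markers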;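 note: compound exposure lasts four days before antibody staining and flow analysis; 0% = DMSO wells and 100% = 5 µM fulvestrant positive control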). Conditions: stronger effect = higher value.
[21] abbreviates: measured here: daughter cell gate.
The mark [22] stands for this setting: measured here: mother cell gate.
[23] abbreviates: measured here: daughter cell gate response.
Where [24] appears, read: measured here: mother cell gate response.

Inconclusive results are not listed. Calls of active or inactive are those of the source.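 Rule for the calls, unless noted: active = GFP response above 150% of the DMSO control; inconclusive = fewer than 70 events counted in any yeast strain; inactive = the rest.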

Sequence of AP-2 complex subunit beta (Homo sapiens) (P63010 whole entry, looked up, one chain of several): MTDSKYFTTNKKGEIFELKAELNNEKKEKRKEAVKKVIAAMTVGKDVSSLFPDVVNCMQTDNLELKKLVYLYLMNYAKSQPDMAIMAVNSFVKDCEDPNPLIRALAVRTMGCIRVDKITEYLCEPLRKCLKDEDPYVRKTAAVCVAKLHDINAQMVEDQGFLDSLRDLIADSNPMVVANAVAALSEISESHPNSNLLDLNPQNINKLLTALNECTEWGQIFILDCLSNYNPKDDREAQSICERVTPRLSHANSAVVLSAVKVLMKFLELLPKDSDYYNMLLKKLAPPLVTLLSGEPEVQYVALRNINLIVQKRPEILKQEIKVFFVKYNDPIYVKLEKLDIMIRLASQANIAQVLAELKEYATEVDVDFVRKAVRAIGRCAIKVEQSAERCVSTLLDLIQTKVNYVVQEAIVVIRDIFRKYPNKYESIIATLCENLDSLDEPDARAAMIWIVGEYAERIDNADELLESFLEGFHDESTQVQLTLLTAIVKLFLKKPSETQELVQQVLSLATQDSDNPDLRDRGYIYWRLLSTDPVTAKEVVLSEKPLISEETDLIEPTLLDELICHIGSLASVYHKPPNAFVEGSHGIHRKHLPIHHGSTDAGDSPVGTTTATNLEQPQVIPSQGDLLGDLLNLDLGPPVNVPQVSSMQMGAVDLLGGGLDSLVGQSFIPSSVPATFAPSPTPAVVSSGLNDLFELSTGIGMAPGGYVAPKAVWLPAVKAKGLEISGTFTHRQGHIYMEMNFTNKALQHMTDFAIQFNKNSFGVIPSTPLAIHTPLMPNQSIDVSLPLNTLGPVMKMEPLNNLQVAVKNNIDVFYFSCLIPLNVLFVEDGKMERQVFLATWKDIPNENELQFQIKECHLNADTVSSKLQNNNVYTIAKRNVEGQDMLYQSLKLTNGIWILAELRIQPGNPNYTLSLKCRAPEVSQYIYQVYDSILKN
Sequence of ATP-binding cassette sub-family B member 6 (Homo sapiens) (Q9NP58 whole entry, looked up): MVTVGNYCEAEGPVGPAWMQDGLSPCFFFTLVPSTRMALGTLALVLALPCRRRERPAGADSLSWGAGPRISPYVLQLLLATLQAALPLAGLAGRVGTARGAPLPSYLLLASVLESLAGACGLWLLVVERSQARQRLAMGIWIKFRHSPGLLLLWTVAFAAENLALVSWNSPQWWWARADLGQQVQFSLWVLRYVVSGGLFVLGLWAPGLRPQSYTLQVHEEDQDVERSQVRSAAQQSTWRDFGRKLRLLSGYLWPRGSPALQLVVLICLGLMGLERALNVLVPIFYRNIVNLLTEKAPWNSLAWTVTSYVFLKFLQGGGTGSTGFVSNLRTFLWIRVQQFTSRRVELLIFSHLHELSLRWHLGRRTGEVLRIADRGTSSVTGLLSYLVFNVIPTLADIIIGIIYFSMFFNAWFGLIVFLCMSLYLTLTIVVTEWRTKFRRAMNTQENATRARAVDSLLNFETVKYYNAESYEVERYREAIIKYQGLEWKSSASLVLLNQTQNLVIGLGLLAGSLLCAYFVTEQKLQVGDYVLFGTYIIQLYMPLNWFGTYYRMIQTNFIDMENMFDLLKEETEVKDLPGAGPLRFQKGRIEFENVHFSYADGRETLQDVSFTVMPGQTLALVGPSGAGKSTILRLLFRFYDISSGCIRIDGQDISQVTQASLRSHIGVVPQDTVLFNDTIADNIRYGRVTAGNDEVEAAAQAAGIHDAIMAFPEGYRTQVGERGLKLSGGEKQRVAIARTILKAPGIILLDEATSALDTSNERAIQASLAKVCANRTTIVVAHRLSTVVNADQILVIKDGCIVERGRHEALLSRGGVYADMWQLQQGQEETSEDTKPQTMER
Sequence of Integrin beta-1 (Homo sapiens) + Integrin alpha-4 (Homo sapiens) (P05556 whole entry, looked up): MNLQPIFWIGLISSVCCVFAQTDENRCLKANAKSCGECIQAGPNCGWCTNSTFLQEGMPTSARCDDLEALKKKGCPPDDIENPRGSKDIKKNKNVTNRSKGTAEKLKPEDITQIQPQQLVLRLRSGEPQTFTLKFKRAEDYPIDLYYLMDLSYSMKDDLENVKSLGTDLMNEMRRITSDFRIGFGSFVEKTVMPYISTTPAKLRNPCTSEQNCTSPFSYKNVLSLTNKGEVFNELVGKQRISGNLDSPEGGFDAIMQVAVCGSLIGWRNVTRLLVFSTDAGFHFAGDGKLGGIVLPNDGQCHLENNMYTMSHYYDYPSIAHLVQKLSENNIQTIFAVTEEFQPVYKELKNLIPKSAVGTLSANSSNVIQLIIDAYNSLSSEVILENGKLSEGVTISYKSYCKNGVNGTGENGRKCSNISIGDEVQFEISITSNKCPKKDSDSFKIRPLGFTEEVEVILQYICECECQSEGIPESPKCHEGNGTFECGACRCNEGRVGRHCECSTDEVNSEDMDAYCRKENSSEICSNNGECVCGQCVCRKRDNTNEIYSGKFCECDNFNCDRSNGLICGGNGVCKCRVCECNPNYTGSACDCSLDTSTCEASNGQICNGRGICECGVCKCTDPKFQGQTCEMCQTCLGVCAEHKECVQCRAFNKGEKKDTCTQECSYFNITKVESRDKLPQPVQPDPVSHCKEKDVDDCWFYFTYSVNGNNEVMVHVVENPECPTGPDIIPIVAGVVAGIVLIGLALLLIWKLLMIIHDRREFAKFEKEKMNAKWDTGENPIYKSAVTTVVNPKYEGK
Sequence of Integrin beta-1 (Homo sapiens) + Integrin alpha-4 (Homo sapiens) (P13612 whole entry, looked up): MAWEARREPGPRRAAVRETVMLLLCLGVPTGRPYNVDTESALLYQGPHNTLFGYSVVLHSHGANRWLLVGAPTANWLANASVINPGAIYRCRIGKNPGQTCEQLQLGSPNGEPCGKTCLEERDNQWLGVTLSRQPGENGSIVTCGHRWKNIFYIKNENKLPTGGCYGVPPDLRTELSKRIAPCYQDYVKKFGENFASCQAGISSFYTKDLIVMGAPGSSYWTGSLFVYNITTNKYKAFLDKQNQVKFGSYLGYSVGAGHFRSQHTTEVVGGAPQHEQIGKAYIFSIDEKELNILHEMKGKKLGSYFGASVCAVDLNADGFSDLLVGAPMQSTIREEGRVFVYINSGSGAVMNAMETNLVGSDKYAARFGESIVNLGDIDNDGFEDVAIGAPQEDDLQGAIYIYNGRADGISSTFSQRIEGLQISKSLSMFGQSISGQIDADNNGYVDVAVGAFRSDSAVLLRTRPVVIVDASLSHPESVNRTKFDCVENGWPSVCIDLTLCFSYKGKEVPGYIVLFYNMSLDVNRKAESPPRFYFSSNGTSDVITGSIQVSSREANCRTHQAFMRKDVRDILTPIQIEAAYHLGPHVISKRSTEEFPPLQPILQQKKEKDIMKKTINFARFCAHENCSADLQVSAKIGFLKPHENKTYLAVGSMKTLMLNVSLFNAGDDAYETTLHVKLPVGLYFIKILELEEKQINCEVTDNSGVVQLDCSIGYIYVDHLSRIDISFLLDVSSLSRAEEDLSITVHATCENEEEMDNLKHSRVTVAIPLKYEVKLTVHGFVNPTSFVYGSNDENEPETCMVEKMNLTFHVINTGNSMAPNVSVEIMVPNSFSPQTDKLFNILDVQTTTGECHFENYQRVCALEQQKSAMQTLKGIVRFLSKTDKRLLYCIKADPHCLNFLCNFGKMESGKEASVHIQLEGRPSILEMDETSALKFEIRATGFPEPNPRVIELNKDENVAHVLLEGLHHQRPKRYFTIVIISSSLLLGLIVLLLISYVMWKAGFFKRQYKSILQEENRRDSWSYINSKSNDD
Sequence of Botulinum neurotoxin type A (Clostridium botulinum) (P0DPI0 whole entry, looked up): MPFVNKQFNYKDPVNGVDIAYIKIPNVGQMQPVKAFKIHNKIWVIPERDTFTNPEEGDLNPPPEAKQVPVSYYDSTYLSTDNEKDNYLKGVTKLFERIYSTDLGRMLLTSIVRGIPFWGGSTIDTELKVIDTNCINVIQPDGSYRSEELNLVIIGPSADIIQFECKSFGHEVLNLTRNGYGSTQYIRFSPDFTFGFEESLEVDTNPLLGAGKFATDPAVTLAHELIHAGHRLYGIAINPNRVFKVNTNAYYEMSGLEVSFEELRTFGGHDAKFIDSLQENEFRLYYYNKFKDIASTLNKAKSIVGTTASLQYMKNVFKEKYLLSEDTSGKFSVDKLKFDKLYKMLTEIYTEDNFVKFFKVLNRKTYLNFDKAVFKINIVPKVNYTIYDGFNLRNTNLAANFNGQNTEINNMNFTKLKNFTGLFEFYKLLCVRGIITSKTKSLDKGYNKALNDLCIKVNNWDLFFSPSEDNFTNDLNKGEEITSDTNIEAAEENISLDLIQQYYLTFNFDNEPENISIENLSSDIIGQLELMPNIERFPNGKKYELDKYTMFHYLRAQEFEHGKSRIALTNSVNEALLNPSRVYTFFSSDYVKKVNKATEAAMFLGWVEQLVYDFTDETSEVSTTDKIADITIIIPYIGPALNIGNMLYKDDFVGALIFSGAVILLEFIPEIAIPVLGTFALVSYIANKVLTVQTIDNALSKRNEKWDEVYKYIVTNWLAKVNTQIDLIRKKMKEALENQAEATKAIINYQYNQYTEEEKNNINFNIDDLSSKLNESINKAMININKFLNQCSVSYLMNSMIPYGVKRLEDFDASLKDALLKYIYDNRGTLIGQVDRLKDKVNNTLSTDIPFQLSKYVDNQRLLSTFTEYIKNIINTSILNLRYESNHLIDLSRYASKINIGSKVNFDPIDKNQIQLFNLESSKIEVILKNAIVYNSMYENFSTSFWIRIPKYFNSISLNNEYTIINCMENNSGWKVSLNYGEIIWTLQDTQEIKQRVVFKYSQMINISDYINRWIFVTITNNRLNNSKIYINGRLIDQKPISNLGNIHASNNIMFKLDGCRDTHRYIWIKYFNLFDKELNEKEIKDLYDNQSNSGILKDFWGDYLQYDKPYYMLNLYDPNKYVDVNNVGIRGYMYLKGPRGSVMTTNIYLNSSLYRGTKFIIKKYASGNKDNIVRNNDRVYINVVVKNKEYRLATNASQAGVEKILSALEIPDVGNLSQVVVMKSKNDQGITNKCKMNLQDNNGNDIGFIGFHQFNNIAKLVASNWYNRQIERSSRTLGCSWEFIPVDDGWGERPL

Turning to `COc1cc(/C=C/C(=O)c2c(O)n(CCc3ccccc3)c(=O)[nH]c2=O)ccc1O`, the GFP response vs DMSO in test [1] was 103% (inactive); in test [1] (setting [21]) it was 104%; in [1] (setting [22]) it was 103%. For the same molecule, the GFP response relative to DMSO is 90% (inactive) in [2], 90.4% in test [2] (setting [23]) and 88.9% in test [2] (setting [24]). The values for the GFP response, % of DMSO in [3], in [3] (setting [21]) and in [3] (setting [22]) were 115% (inactive), 114% and 112%, respectively.
With `N#CC(C#N)=NNc1ccc(-n2ccc(C(F)(F)F)n2)cc1`, the figures for the GFP response vs DMSO in test [1], in test [1] (setting [21]) and in [1] (setting [22]) were 98% (inactive), 97.6% and 96.9%, respectively. Besides, the GFP response relative to DMSO in test [2] (100 means same as DMSO control) is 111% (inactive); in [2] (measured here: daughter cell gate response, 100 means same as DMSO control) it was 104%; in test [2] (measured here: mother cell gate response, 100 means same as DMSO control), 111%. Besides, the GFP response, % of DMSO in test [3] is 97.2% (inactive); in test [3] (setting [21]), 97.6%; in test [3] (setting [22]), 97.1%.
With `O=C1NC(=O)N(CCC2=CCCCC2)C(=O)/C1=C/c1cccs1`, the GFP response vs DMSO was 98.4% (inactive) in test [1], 97.9% in [1] (setting [21]) and 97.6% in [1] (setting [22]). Besides, the GFP response relative to DMSO is 134% (inactive) in test [2], 128% in test [2] (setting [23]) and 138% in test [2] (setting [24]). Further, the GFP response, % of DMSO in test [3] was 91.2% (inactive); in test [3] (setting [21]), 93.6%; in test [3] (setting [22]) it was 86.7%.
Consider `CC12CN3CC(C)(CN(C1)C3c1cccnc1)C2=O` (stereo unspecified), for which the percent of DMSO control GFP in test [4] is 95.2% (inactive). For the same molecule, the results for the GFP response vs DMSO in [5] and in test [7] were 117% (inactive) and 81.4% (inactive), respectively. Further, the percent response of DMSO control in [6] is 97.9% (inactive). Further, the double positive events in [8] was 58%. Also, the vesicle binding response in test [8] is 174% (inactive). Also, the inhibition in [9] is 8.4% (inactive); in test [12], -8.61% (inactive); in test [15] it was -1.6% (inactive); in test [16], 0.6% (inactive); in test [17], 9.9% (inactive); in test [19] it was 7% (inactive). For the same molecule, the superoxide response (% of plate) in test [10] is 108% (inactive). In addition, the aptamer binding inhibition in test [11] is 4% (inactive). For the same molecule, the response in [13] is 0.14% (inactive). Besides, in [14], the binding (% of control) is 95.4% (inactive). Also, the efflux inhibition (fraction of control) in [18] is 0.3 (inactive). The differentiation response in test [20] is -3.28% (inactive).
As to `Cc1cccn2c(NCC3CCCO3)c(C(C)C)nc12` (stereo unspecified), the GFP response vs DMSO is 99.1% (inactive) in test [1], 100% in test [1] (setting [21]) and 100% in [1] (setting [22]). For the same molecule, the GFP response relative to DMSO in test [2] was 97.7% (inactive); in [2] (setting [23]), 96.5%; in [2] (setting [24]), 96.5%. Further, the GFP response, % of DMSO in [3] was 106% (inactive); in test [3] (setting [21]), 106%; in [3] (setting [22]), 105%.
Take `O=C1NC(=O)N(CCc2ccc(F)cc2)C(=O)/C1=C/c1ccco1`: the GFP response vs DMSO in test [1] was 98% (inactive); in [1] (setting [21]), 99.4%; in test [1] (setting [22]) it was 97%. In addition, the GFP response relative to DMSO in [2] is 104% (inactive); in test [2] (setting [23]) it was 106%; in test [2] (setting [24]) it was 104%. In addition, the GFP response, % of DMSO is 98.4% (inactive) in [3], 100% in test [3] (setting [21]) and 93.7% in test [3] (setting [22]).
Consider `O=C1NC(=O)N(c2ccccc2)C(=O)/C1=C\c1ccc([N+](=O)[O-])o1`, for which the GFP response vs DMSO was 98.7% (inactive) in test [1], 99.8% in [1] (setting [21]) and 98% in test [1] (setting [22]). The values for the GFP response relative to DMSO in test [2], in test [2] (setting [23]) and in test [2] (setting [24]) were 101% (inactive), 101% and 102%, respectively. In addition, the GFP response, % of DMSO was 103% (inactive) in [3], 105% in test [3] (setting [21]) and 104% in test [3] (setting [22]).
Turning to `O=C1/C(=C\c2ccc(Cl)c(Cl)c2)N2CCC1CC2`, the GFP response vs DMSO in [1] was 102% (inactive); in test [1] (setting [21]) it was 101%; in test [1] (setting [22]) it was 99.1%. Besides, the GFP response relative to DMSO in test [2] is 124% (inactive); in [2] (setting [23]) it was 119%; in test [2] (setting [24]), 130%. In addition, the GFP response, % of DMSO is 100% (inactive) in [3], 101% in test [3] (setting [21]) and 96.8% in [3] (setting [22]).
